Screening results from PubChem BioAssay.
The sample as a whole holds a higher share of hits than the screen did.
Pf Dd2 growth – blocks in vitro growth of P. falciparum Dd2; P. falciparum Dd2 growth, SYBR Green, 72 h; actives 4.3% (n = 120,000); Potency, µM (highest dose often 28.9 µM), for inactives: top-dose activity, negative = inhibition, hits mostly inhibitors; active = well fitted inhibition curve with a large enough effect;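 note: plate controls were DMSO vehicle for no effect and reference drug for full effect; nearly all actives have a fitted effect of over 65% in size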
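Readout: SYBR Green fluorescence, 485 nm excitation, 535 nm emission, after ~16 h lysis at 37C. Before that, Dd2-infected red cells (2.5% hematocrit) grew 72 h with compound, 29 uM top final concentration.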
* marks the source's active call; other numbers are inactive results; i = inactive; [ ] = remark or other dose. Potency is the fitted concentration of half-maximal effect.

SMILES	Pf Dd2 growth
CN(C)C[C@@H]1CN(Cc2ccccc2)C[C@H]1NC(=O)C1(C)CCOCC1	-19%
COc1ccc(C[C@H](NC(=O)[C@@H]2C[C@H](NC(=O)Nc3cccc(OC)c3)CN2C(=O)c2cccn2C)C(N)=O)cc1	-2%
COc1ccccc1N1CCN(C(CNC(=O)C(=O)NCCN(C)C)c2cccnc2)CC1 (configuration not stated)	-6%
CCOC(=O)c1ccc(N2C(=O)c3n[nH]c(C)c3C2c2cccc(Br)c2)cc1 (configuration not stated)	13µM*
O=C(NCC1(N2CCOCC2)CCCC1)c1coc(COc2cccc(F)c2)n1	i
COc1ccc(OCc2nc3ccccc3n2Cc2ccc(C(C)(C)C)cc2)cc1	11µM*
O=C(NC1CCCC1)C1c2ccccc2C(=O)N(Cc2ccccc2)C12CCCC2 (configuration not stated)	-26%
O=C(C1CC1)N1CCC(n2cc(-c3nc(-c4ccccc4)no3)nn2)CC1	i
COc1ccc(NC(=O)c2sc3nc(C)c(C(=O)Nc4ccc(C)cc4C)c(-c4ccc(C)o4)c3c2N)cc1	8.9µM*
CC(C)NC(=O)O[C@@H]1CC[C@]2(C)C(CC[C@@H](O)[C@H]2CC(=O)NCc2ccco2)[C@]1(C)CO (some centres not stated)	-11%
O=C(C1CCN(S(=O)(=O)c2cccs2)CC1)N1CCN(c2cccc(Cl)c2)CC1	-15%
COc1cccc(C(=O)NCC2CCCN(C/C(C)=C/c3ccccc3)C2)c1OC (configuration not stated)	-11%
O=C(Cc1cccc(Cl)c1)N1CCn2c(nn(-c3ccc(F)cc3)c2=O)C1	-1%
COc1ccc(-c2cc(-c3ccc4c(c3)CNC4=O)cn3cncc23)cc1	4.5µM*
Cc1cccc(OCC2(CNC3CCC3)C[C@@H](O)[C@@H](O)C2)n1 (some centres not stated)	i
c1ccc(OCCNc2nc(-c3cccnc3)nc3c2CCNCC3)cc1	2.2µM*
O=C(O)C[C@@H]1CCN(C(=O)COc2ccccc2)C[C@@H]1CCN1CCN(c2ccc(F)cc2)CC1	-1%
O=C(c1ccc(F)cc1)N1CCN(c2nnc3ccccn23)CC1	5%
COc1ccc(-c2cn3nc(N4CCC(C(=O)Nc5cc(Cl)ccc5OC)CC4)sc3n2)cc1	i
NC(=O)[C@@H](Cc1c[nH]c2ccccc12)NC(=O)[C@H]1CN(C(=O)C2CCNCC2)CCN1C(=O)C1CCNCC1	5%
Cc1nnc([C@H]2CCN(Cc3cc4ccccc4o3)C2)o1	i
CNC(=O)[C@@H]1CN(C(=O)c2ccc(C)c(C)c2)C[C@H]1CO	15%
CCOc1ccc(NC(=O)C2CCN(c3nnc(C)c4c(C)n(-c5ccccc5)nc34)CC2)cc1	4%
CC1=C[C@@H](CNC(=O)C(C)(C)C)[C@H](C(C)C)C[C@H]1Cc1nnc(-c2ccncc2)o1	-10%[44.1 µM]
Cc1ccc(C)c(CN2C(=O)c3ccccc3S(=O)(=O)c3ccc(C(=O)NCCCN4CCCC(C)C4)cc32)c1 (configuration not stated)	4µM*
SMILES	Pf Dd2 growth
O=C(Cc1ccsc1)NCc1nnc2ccc(-c3ccccc3)nn12	3%
CCOC(=O)c1c(C)oc2ncnc(Nc3cccc(C(F)(F)F)c3)c12	29%
COc1ccc(-c2nc3nc(C)cc(Nc4cccc(C(F)(F)F)c4)n3n2)cc1	6%
COC[C@H]1CCCN1Cc1cn(Cc2ccccc2)nc1-c1cc2ccccc2o1	7.9µM*
COc1ccccc1NC(=O)COc1cccc(-c2nnc3n2CCCC3)c1	0.63µM*
Cc1nc2n(n1)C(C(=O)Nc1ccccc1)CC(=O)N2 (configuration not stated)	-1%
CC(=O)N1CCN(C[C@@H]2C=C(C)[C@H](Cc3nnc(-c4cccnc4)o3)C[C@H]2C(C)C)CC1	7.9µM*
CC(C)CSc1ccccc1NC(=O)c1sc2nc(-c3ccncc3)ccc2c1N	3.2µM*
Cc1cnc(C(=O)N2CCC(N3C(=O)C4(CCCC4)C3c3scnc3C)CC2)cn1 (configuration not stated)	-6%
N#Cc1ccc(C(=O)N2CCc3n[nH]c(=O)n3CC2)cc1	79%
Cc1nn(-c2ccc(C(C)C)cc2)c(C)c1[C@@H]1C=C[C@@H](NC(=O)COCC(=O)O)C1	i
CN(CCc1ccccn1)C(=O)COc1ccc(NC(=O)C2CC2)cn1	-3%
CCCN(CC1CCOC1)C(=O)Nc1ccc(C)cc1Cl (configuration not stated)	3%[5.79 µM]
O=C(NC1CC1)[C@@H]1CN(Cc2cccnc2)C[C@H]1CO	13%
Nc1nc2c(s1)C(c1cccc(F)c1F)CC(=O)N2 (configuration not stated)	i
CN(CC1CCOCC1)C(=O)Nc1ccccc1C(F)(F)F	7%
CN1CCC(N[C@H]2C[C@@H](Cc3cc(-c4ccccc4)on3)C2(C)C)CC1	4µM*
CCN(CC)C(=O)CN1C(=O)NC2(CCC(C)CC2)C1=O (configuration not stated)	19%
O=C1Nc2ccccc2CC12CCN(Cc1cccc3ccccc13)CC2	-13%
COc1cccc(CN2CCCC(NC(=O)Nc3ccccc3OC)C2)c1 (configuration not stated)	-23%
Cc1nc(N2CCN(C(=O)COc3ccccc3)CC2)cc(C(F)(F)F)n1	-4%
CC1=C[C@@H](CN(CC2CC2)CC2CC2)[C@H](C(C)C)C[C@H]1Cc1nc2ccncc2[nH]1	-1%[44.1 µM]
Cc1cc(=O)[nH]c(CCNc2nc(-c3ccncc3)nc3c2c(C)nn3C)n1	-16%
OCC1(Cc2ccccc2F)CCCN(c2nccc(C(F)(F)F)n2)C1 (configuration not stated)	i
COC(=O)c1ccccc1NC(=O)CN1C(=O)NC2(CCC(C)CC2)C1=O (configuration not stated)	i
SMILES	Pf Dd2 growth
CCOc1ccc(NC(=O)CN2C(=O)NC3(CCOCC3)C2=O)cc1	-9%
CCCNC(=O)NC[C@@H]1C=C(C)[C@H](Cc2nc3ccccc3[nH]2)C[C@H]1C(C)C	i
CC(C)c1nc2c(c(-c3ccc(Cl)cc3)n1)CCN(C(=O)c1ccc(C(F)(F)F)cc1)CC2	10µM*
O=C1CCN(C2CCOCC2)CCCC(c2nc(-c3cccnc3)no2)CCN1 (configuration not stated)	-1%
COc1ccc(NC(=O)O[C@@H]2CO[C@H]3[C@@H]2OC[C@@H]3NC(=O)Nc2cccc(C(F)(F)F)c2)cc1	-25%
O=C(Cn1nnc(-c2ccc(Cl)cc2)n1)NCc1ccc(F)cc1	-4%
CC(C)N[C@@H]1CC[C@@H]1NC(=O)c1ccc(C(F)(F)F)cc1C(F)(F)F	i
Cn1cnc([S+](=O)([O-])NC2CCN(C(=O)N3CC4CC(C3)[C@H]3CCCC(=O)N3C4)CC2)c1 (some centres not stated)	13%
CN1C(=O)C2(CCN(C(=O)CCc3ccccc3)C2)c2ccccc21 (configuration not stated)	-16%
Cc1csc(NC(=O)[C@@H]2CCC[C@@H](NC(=O)c3ccccc3)CN(C)C(=O)C2)n1	i
CCC(=O)NCCC1CCN(C(=O)Nc2ccc(C)c(F)c2)CC1	-18%
COc1ccc(OC2CCN(C(=O)C3CC3)CC2)c(C(=O)N2CCCCO2)c1	-22%
CCOC(=O)c1ccc(N2C(=O)c3n[nH]c(-c4cccs4)c3C2c2cccc(OC)c2)cc1 (configuration not stated)	3.5µM*
